These results are taken from PubChem BioAssay (Tox21).

“And” between values parts separate entries of the source, which are not always exact repeats. Equal values may be shown once. Results filed as inconclusive are left out. Where a call stands in place of a potency, no number is given. The source made the active and inactive calls. Calls come from the whole dose curve.
Potency is the fitted concentration of half-maximal effect.

A short description of the assay: p53 small molecule agonists, cell-based qHTS assay with human liver microsomes (AID 1963577). To be noted: HCT-116 p53RE-bla with human liver microsomes, ratio, 16 h; series mostly up to 66 µM. From the text:
National Center for Advancing Translational Sciences [NCATS]
Division of Preclinical Innovation [DPI]
U.S. Environmental Protection Agency [EPA]
National Institutes of Environmental Health Sciences [NIEHS]
National Toxicology Program [NTP]
U.S. Food and Drug Administration [FDA]
p53, a tumor suppressor protein, is activated following cellular insult, including DNA damage and other cellular stresses. The activation of p53 regulates cell fate by inducing DNA repair, cell cycle arrest, apoptosis, or cellular senescence. The activation of p53, therefore, is a good indicator of DNA damage and other cellular stresses. […] The activation of the reporter gene under culture conditions can be detected by fluorescence intensity.
Tox21 Assay Protocol Summary:
The p53RE-bla cells were dispensed at 4,000cells/3ul/well in 1536-well black-clear bottom plates. After the assay plates were incubated at 37 C, 5% CO2 incubator for 5 hours, 23 nL of compounds dissolved in DMSO, positive controls or DMSO only was transferred to the assay plate. Following compound addition, 3 uL of human liver microsomes (XenoTech, Kansas City, KS) at final concentration of 0.5 mg/mL and 1uL of Beta-Nicotinamide adenine dinucleotide 2-phosphate (NADPH) at final concentration of 0.5 mg/mL were transferred to the assay plate. The plates were incubated at 37 C for 16 hours. 1 uL of LiveBLAzer detection mixture was added to each well and the plates were incubated at room temperature in the dark for 2 h.
A general note: In qHTS, concentration-response curves come from the screen itself.
With `CCCCN(CC)C(=O)SCCC`, the Potency entry is “inactive”.

Take `CNc1cnn(-c2cccc(C(F)(F)F)c2)c(=O)c1Cl`: the Potency result was “inactive”.

On to `CC1CN1` (stereo not given), for which the Potency result was “inactive”.

On to `COP(=O)(O)OC`, for which the Potency result is “inactive”.

For `N#Cc1ccncc1`, the Potency result was “inactive”.

`CN(N=O)C(N)=O`: the Potency entry is “inactive”.

`CN(C)C(=O)Nc1ccc(Cl)cc1`: the Potency entry is “inactive”.

As to `O=C(O)COc1ccccc1`, the Potency entry is “inactive”.

As to `CCCCCCCCCCCCCl`, the Potency result is “inactive”.

As for `C=CC(=O)OC(C)(C)C`, the Potency result was “inactive”.

For `O=c1[nH]c(=O)[nH]c(=O)[nH]1`, the Potency result is “inactive”.

Turning to `C=C1CC[C@@]2(O)[C@H]3Cc4ccc(O)c5c4[C@@]2(CCN3CC2CC2)[C@H]1O5`, the Potency result was “inactive”.

On to `CCCCCc1cc(O)cc(O)c1`, for which the Potency result is “inactive”.

With `c1ccc(OP(Oc2ccccc2)Oc2ccccc2)cc1`, the Potency entry was “inactive”.

As for `N#Cc1ccc(Cl)cc1`, the Potency result was “inactive”.

Turning to `CN(C)CCc1ccc(O)cc1`, the Potency entry is “inactive”.

For the molecule `CC(C)Nc1ccc(Nc2ccccc2)cc1`, the Potency result was “inactive”.

On to `CCNc1nc(NC(C)(C)C)nc(SC)n1`, for which the Potency result is “inactive”.

With `C=CC(=O)NC(C)(C)CC(C)=O`, the Potency result is “inactive”.

Take `CCC(=O)c1ccccc1`: the Potency result is “inactive”.

For `CCCCCCCCCCCCCCCC[n+]1ccccc1`, the Potency entry is “inactive”.

As for `Nc1ccc(N=Nc2ccc(-c3ccc(N=Nc4c(S(=O)(=O)O)cc5cc(S(=O)(=O)O)c(N=Nc6ccccc6)c(O)c5c4N)cc3)cc2)c(N)c1`, the Potency entry is “inactive”.

As to `CCC[CH2][Sn]([Cl])([Cl])[CH2]CCC`, the Potency result is “inactive”.

`CCBr`: the Potency entry was “inactive”.

In the case of `CNC(=O)N(C)c1nnc(C(C)(C)C)s1`, the Potency result was “inactive”.

As for `Cc1cccc(N=Nc2ccc(N(C)C)cc2)c1`, the Potency entry is “inactive”.

In the case of `ClCCOCCCl`, the Potency result is “inactive”.

On to `C[C@]12CC[C@H]3[C@@H](CCC4=CC(=O)CC[C@@H]43)[C@@H]1CC[C@@H]2O`, for which the Potency result is “inactive”.

On to `NC(=O)CCl`, for which the Potency entry is “inactive”.

Consider `CCC(Br)(CC)C(=O)NC(N)=O`, for which the Potency result is “inactive”.

On to `CC(C)Nc1nc(Cl)nc(NC(C)C)n1`, for which the Potency result was “inactive”.

With `CCOP(=O)(OCC)Oc1ccc([N+](=O)[O-])cc1`, the Potency was 654 nM (active) and 513 nM (active).

For the molecule `O=[N+]([O-])c1ccc(Cl)cc1`, the Potency result is “inactive”.

For the molecule `CC(Cl)C(=O)O` (stereo not given), the Potency result is “inactive”.

On to `O=[N+]([O-])/C=C/c1ccccc1`, for which the Potency result is “inactive”.

Regarding `CCNc1nc(NCC)nc(SC)n1`, the Potency entry was “inactive”.

As for `O=C(Cl)OCc1ccccc1`, the Potency entry is “inactive”.

Consider `CCCCCCCCCCCC[N+](C)(C)CCOc1ccccc1`, for which the Potency entry is “inactive”.

As for `CC(Cl)CCl` (stereo not given), the Potency entry was “inactive”.

On to `O=[N+]([O-])c1c(Cl)c(Cl)c(Cl)c(Cl)c1Cl`, for which the Potency entry was “inactive”.
